# In article PMC7862700, “An all-to-all approach to the identification of sequence-specific readers for epigenetic DNA modifications on cytosine”:
# Tests used:
# Assay in all cases: DAPPL (digital affinity profiling via proximity ligation, sequencing); 10 mM Tris-HCl pH 7.5, 50 mM NaCl, 1 mM DTT, 4% glycerol, room temperature, 30 min; GST-TFs on glutathione beads, 16-mer random dsDNA library, 0.1% formaldehyde crosslink after washing; high values mean tight binding
# [1] = target: T1, FEV (Homo sapiens, UniProt Q99581 1-238); settings: protein: recombinant; tags: N-terminal GST; dsDNA, one strand shown
# T1 sequence: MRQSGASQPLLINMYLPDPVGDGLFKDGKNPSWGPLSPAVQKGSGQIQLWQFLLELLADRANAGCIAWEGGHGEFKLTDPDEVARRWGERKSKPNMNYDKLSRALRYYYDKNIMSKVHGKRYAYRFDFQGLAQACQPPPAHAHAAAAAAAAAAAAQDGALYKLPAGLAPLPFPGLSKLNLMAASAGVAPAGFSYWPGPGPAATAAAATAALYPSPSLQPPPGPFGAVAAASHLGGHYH
# Outline: (§1)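 Binding signal is each hexamer's read frequency for a factor divided by its frequency in the tag-only sample. The factors were GST-fused human transcription factors from yeast, captured on glutathione beads, DNA-barcoded and pooled with that sample. Pools were incubated with 200 nmole of a random double-stranded 16-mer DNA library in Tris/NaCl/DTT/glycerol buffer at room temperature for 30 min, then washed, crosslinked with 0.1% formaldehyde, proximity-ligated with BsaI/T4 ligase (1 h, 37 °C), PCR-amplified and sequenced on an Illumina NextSeq500.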
# [2] = target: ETV5 (Homo sapiens, UniProt P41161 1-510); settings: protein: recombinant; tags: N-terminal GST; dsDNA, one strand shown
# Outline: as §1
# [3] = target: HSF1 (Homo sapiens, UniProt Q00613 1-529); settings: protein: recombinant; tags: N-terminal GST; chain copies: 3; dsDNA, one strand shown
# Outline: as §1
# [4] = target: T2, SPIC (Homo sapiens, UniProt Q8N5J4 1-248); settings: protein: recombinant; tags: N-terminal GST; dsDNA, one strand shown
# T2 sequence: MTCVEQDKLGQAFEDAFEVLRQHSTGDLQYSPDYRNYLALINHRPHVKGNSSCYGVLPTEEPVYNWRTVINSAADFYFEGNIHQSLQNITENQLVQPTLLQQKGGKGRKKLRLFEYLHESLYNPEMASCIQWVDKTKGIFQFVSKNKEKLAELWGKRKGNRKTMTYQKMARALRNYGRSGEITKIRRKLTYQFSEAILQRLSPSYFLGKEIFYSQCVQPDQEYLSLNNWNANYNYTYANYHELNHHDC
# Outline: as §1
# [5] = target: ELF4 (Homo sapiens, UniProt Q99607 1-663); settings: protein: recombinant; tags: N-terminal GST; dsDNA, one strand shown
# Outline: as §1
# [6] = target: T3, ELK4 (Homo sapiens, UniProt P28324-2 1-405); settings: protein: recombinant; tags: N-terminal GST; dsDNA, one strand shown
# T3 sequence: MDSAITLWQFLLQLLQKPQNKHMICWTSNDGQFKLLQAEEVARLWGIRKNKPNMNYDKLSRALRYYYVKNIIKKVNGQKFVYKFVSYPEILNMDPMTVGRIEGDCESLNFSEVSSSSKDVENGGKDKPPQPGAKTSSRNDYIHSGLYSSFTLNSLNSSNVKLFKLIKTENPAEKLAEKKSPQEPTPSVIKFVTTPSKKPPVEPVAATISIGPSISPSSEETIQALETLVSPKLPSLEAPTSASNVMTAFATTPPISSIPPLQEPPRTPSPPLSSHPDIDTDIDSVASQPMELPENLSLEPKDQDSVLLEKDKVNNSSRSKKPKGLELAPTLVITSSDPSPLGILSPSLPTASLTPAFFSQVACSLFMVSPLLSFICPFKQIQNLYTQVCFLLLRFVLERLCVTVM
# Outline: as §1
# [7] = target: T4, ELF3 (Homo sapiens, UniProt P78545 1-371); settings: protein: recombinant; tags: N-terminal GST; dsDNA, one strand shown
# T4 sequence: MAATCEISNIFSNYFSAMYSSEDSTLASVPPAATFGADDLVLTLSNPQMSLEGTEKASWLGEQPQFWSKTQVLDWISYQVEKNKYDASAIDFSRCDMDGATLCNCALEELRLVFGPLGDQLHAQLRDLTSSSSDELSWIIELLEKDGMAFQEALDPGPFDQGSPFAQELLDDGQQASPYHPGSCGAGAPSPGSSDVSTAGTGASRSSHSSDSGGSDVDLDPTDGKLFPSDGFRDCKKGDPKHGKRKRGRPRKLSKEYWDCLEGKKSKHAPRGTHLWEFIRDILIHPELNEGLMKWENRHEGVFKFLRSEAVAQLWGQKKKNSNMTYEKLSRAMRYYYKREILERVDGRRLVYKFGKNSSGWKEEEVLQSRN
# Outline: as §1
# [8] = target: CRX (Homo sapiens, UniProt O43186 1-299); settings: protein: recombinant; tags: N-terminal GST; dsDNA, one strand shown
# Outline: as §1
# [9] = target: ETV1 (Homo sapiens, UniProt P50549 1-477); settings: protein: recombinant; tags: N-terminal GST; dsDNA, one strand shown
# Outline: as §1
# [10] = target: T5, ETV3L (Homo sapiens, UniProt Q6ZN32 1-361); settings: protein: recombinant; tags: N-terminal GST; dsDNA, one strand shown
# T5 sequence: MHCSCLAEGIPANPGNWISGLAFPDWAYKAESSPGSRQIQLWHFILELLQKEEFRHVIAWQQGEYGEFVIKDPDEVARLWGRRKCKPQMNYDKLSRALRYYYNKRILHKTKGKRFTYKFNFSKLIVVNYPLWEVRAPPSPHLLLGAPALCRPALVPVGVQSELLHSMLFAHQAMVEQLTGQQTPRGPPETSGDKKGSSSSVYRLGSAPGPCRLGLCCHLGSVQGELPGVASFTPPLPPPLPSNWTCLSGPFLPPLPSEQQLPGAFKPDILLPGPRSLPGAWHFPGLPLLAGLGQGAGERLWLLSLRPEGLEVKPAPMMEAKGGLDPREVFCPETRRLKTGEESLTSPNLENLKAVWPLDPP
# Outline: as §1
# [11] = target: T6, ETS2 (Homo sapiens, UniProt P15036 1-469); settings: protein: recombinant; tags: N-terminal GST; dsDNA, one strand shown
# T6 sequence: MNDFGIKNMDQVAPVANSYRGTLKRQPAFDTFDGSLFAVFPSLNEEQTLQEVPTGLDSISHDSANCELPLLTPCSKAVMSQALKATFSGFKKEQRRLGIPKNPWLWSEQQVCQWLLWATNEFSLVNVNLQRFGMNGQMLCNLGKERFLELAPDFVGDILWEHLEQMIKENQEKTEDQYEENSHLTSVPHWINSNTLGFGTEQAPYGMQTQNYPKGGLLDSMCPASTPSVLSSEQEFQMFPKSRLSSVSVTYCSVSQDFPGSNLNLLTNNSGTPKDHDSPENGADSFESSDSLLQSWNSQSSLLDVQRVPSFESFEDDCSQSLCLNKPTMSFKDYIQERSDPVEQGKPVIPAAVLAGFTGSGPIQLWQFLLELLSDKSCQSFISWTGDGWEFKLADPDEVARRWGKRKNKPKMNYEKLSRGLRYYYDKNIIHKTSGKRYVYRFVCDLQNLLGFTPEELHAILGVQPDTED
# Outline: as §1
# [12] = target: T7, SPDEF (Homo sapiens, UniProt O95238 1-335); settings: protein: recombinant; tags: N-terminal GST; dsDNA, one strand shown
# T7 sequence: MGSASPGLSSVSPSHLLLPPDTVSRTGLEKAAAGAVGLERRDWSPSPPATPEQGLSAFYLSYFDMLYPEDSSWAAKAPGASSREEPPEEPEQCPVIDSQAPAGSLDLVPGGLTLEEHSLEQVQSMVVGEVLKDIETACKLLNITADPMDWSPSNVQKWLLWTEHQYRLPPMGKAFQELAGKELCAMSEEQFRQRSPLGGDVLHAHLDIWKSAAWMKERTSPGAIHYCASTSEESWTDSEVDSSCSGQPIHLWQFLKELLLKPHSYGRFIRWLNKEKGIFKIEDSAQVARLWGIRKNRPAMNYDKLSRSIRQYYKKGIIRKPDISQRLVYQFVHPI
# Outline: as §1
# [13] = target: T8, ETV7 (Homo sapiens, UniProt Q9Y603 1-341); settings: protein: recombinant; tags: N-terminal GST; dsDNA, one strand shown
# T8 sequence: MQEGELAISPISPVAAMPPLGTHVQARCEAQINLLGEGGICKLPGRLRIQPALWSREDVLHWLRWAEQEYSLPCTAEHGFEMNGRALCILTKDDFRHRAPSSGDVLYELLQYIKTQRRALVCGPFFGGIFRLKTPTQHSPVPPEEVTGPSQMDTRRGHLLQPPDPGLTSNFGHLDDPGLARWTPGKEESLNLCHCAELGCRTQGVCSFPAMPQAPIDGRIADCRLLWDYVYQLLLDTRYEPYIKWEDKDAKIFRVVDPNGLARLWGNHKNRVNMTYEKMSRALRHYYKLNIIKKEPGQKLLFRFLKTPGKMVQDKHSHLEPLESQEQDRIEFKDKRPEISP
# Outline: as §1
# [14] = target: T9, ELF5 (Homo sapiens, UniProt Q9UKW6-2 1-255); settings: protein: recombinant; tags: N-terminal GST; dsDNA, one strand shown
# T9 sequence: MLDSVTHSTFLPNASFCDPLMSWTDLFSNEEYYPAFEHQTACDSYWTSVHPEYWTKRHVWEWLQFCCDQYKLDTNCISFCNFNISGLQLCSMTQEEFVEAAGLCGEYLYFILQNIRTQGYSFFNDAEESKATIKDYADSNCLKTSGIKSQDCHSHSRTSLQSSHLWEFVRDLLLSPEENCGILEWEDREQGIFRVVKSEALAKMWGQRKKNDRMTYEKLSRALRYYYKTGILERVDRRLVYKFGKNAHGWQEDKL
# Outline: as §1
# [15] = target: T10, ETV3 (Homo sapiens, UniProt P41162-2 1-143); settings: protein: recombinant; tags: N-terminal GST; dsDNA, one strand shown
# T10 sequence: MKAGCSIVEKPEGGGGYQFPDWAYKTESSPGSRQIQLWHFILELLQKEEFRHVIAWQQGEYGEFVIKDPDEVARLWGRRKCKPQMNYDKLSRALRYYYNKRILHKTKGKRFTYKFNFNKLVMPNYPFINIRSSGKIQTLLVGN
# Outline: as §1
# [16] = target: ETV6 (Homo sapiens, UniProt P41212 1-452); settings: protein: recombinant; tags: N-terminal GST; dsDNA, one strand shown
# Outline: as §1
# [17] = target: T11, ERF (Homo sapiens, UniProt P50548 1-548); settings: protein: recombinant; tags: N-terminal GST; dsDNA, one strand shown
# T11 sequence: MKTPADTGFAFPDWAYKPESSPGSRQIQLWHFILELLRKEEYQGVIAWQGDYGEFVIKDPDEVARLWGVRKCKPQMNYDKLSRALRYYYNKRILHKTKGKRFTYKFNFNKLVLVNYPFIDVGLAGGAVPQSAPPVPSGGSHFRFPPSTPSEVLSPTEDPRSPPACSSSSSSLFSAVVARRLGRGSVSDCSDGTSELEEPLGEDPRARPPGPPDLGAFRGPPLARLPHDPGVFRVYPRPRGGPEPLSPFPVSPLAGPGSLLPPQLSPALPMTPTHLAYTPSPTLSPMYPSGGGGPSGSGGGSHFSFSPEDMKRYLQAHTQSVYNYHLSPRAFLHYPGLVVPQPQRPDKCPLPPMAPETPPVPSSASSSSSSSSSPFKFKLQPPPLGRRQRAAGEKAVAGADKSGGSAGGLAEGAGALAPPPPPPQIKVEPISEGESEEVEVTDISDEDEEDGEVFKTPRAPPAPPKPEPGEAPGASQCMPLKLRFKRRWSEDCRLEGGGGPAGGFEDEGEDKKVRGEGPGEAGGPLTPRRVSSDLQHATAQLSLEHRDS
# Outline: as §1
# Sequence of ELF4 (Q99607 whole entry): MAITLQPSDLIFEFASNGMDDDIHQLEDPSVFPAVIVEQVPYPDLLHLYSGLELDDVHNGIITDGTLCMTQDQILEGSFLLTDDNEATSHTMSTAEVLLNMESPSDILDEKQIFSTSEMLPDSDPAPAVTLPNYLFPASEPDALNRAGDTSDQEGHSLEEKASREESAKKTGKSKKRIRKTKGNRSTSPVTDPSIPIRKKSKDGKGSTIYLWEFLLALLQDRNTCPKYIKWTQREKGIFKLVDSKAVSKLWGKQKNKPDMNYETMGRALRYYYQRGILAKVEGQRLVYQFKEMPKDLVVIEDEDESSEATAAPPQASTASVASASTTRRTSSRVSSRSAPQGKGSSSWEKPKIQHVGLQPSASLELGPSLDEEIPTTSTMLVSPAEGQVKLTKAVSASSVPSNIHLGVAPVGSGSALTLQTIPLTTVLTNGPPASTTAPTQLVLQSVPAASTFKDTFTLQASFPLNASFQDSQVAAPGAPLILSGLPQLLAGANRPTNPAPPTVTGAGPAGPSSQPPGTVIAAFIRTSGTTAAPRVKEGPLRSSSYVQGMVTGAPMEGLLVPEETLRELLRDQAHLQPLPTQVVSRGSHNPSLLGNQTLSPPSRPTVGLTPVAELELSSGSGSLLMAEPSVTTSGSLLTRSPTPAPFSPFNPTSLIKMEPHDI
# Sequence of ETV6 (P41212 whole entry): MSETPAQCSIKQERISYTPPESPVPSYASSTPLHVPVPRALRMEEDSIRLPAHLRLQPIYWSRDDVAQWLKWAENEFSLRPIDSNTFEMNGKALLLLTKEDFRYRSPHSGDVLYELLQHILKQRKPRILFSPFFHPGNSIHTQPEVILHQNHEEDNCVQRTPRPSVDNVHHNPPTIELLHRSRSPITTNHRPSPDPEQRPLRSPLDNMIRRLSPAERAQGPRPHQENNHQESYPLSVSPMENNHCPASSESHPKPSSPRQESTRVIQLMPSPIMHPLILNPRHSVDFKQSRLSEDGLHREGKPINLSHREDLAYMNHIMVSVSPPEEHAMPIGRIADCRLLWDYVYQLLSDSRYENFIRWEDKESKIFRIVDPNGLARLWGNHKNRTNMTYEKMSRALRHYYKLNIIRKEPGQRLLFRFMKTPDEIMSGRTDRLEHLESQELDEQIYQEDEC
# Sequence of CRX (O43186 whole entry): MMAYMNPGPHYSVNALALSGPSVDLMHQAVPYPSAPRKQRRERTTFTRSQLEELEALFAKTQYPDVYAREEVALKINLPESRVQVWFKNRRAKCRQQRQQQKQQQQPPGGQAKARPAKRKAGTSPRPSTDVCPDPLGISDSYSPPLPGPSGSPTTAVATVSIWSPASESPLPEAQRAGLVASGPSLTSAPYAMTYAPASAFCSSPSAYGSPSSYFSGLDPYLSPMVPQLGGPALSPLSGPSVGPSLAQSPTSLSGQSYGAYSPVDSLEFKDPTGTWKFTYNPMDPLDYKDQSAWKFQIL
# Sequence of ETV5 (P41161 whole entry): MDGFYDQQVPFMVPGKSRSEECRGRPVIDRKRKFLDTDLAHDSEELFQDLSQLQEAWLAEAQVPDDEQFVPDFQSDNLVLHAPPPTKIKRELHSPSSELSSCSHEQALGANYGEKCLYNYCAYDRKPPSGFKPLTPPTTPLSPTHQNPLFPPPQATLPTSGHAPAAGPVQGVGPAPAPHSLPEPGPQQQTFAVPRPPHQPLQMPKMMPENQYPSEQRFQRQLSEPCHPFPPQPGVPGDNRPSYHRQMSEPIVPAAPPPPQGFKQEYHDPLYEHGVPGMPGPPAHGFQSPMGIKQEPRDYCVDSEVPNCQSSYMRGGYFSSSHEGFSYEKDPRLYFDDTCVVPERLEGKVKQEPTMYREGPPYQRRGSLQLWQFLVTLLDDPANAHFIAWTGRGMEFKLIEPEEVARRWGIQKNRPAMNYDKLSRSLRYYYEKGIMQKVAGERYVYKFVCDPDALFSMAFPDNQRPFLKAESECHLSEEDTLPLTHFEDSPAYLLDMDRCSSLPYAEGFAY
# Sequence of HSF1 (Q00613 whole entry): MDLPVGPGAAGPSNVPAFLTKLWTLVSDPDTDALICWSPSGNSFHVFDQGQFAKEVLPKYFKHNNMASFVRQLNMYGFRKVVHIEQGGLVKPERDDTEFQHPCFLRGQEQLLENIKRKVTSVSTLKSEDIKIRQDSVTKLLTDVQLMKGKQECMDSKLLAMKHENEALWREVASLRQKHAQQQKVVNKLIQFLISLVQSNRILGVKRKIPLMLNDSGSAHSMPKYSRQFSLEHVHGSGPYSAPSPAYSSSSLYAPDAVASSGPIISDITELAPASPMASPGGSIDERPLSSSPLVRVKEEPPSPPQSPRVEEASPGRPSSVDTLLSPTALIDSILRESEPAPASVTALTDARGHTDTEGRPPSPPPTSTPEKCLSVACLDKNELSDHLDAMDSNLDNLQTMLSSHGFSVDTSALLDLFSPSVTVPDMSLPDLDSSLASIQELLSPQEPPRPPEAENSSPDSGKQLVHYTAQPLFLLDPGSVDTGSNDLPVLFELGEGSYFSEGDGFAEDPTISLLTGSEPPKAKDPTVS
# Sequence of ETV1 (P50549 whole entry): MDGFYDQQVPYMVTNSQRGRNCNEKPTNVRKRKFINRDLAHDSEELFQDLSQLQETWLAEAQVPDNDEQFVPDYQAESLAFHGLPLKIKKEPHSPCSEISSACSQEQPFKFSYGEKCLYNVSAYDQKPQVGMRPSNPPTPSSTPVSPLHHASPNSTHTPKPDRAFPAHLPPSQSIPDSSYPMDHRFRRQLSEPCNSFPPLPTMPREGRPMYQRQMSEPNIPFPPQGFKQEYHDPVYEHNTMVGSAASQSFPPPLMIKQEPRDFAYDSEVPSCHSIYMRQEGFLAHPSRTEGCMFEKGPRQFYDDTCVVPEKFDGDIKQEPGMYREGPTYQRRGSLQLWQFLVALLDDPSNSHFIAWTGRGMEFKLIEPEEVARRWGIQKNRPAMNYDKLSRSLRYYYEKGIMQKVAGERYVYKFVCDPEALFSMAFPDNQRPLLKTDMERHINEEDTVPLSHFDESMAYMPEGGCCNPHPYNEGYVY
Sequence,binding signal [1],binding signal [2],binding signal [3],binding signal [4],binding signal [5],binding signal [6],binding signal [7],binding signal [8],binding signal [9],binding signal [10],binding signal [11],binding signal [12],binding signal [13],binding signal [14],binding signal [15],binding signal [16],binding signal [17]
GAATAT,"1.03 fold enrichment (6-mer frequency, TF over GST control)","1.07 fold enrichment (6-mer frequency, TF over GST control)","1.67 fold enrichment (6-mer frequency, TF over GST control)","1.13 fold enrichment (6-mer frequency, TF over GST control)","1.05 fold enrichment (6-mer frequency, TF over GST control)","1.07 fold enrichment (6-mer frequency, TF over GST control)","1.09 fold enrichment (6-mer frequency, TF over GST control)","1.2 fold enrichment (6-mer frequency, TF over GST control)","1.03 fold enrichment (6-mer frequency, TF over GST control)","1.05 fold enrichment (6-mer frequency, TF over GST control)","1.05 fold enrichment (6-mer frequency, TF over GST control)","1.02 fold enrichment (6-mer frequency, TF over GST control)","1.1 fold enrichment (6-mer frequency, TF over GST control)","1.12 fold enrichment (6-mer frequency, TF over GST control)","1.12 fold enrichment (6-mer frequency, TF over GST control)","1.07 fold enrichment (6-mer frequency, TF over GST control)",–
GATAAT,–,"1.05 fold enrichment (6-mer frequency, TF over GST control)","1.98 fold enrichment (6-mer frequency, TF over GST control)","1.27 fold enrichment (6-mer frequency, TF over GST control)","1.1 fold enrichment (6-mer frequency, TF over GST control)","1.09 fold enrichment (6-mer frequency, TF over GST control)",–,"2.88 fold enrichment (6-mer frequency, TF over GST control)","1.14 fold enrichment (6-mer frequency, TF over GST control)","1.12 fold enrichment (6-mer frequency, TF over GST control)","1.18 fold enrichment (6-mer frequency, TF over GST control)",–,"1.12 fold enrichment (6-mer frequency, TF over GST control)","1.08 fold enrichment (6-mer frequency, TF over GST control)","1.15 fold enrichment (6-mer frequency, TF over GST control)","1.05 fold enrichment (6-mer frequency, TF over GST control)","1.11 fold enrichment (6-mer frequency, TF over GST control)"
